Here are results for 47 compounds from PubChem BioAssay (NCATS).

Values without a mark were called inactive. Inconclusive results are not listed. Where a call stands in place of a potency, no number is given. The source made the active and inactive calls. Calls come from the whole dose curve; as a rule, active = well fitted inhibition curve with a large enough effect; inconclusive = small, poorly fitted or top-dose-only effect; inactive = no such curve, though single readings can be large or run the other way.

A short description of assay [1]: qHTS assay for measurement of the activity of small molecule inhibitors on Zika virus induced Caspase-3 activity in human iPSC derived neural progenitor cells (hNPCs) (AID 1224857). Note: nearly all actives have a fitted effect of over 65% in size. Note: potency is the fitted concentration of half-maximal effect. In outline:
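Pretreat hNPCs with compound 1 h; infect ZIKV 2 FFU/cell; 6 h 37 C, 5% CO2; Caspase-Glo 3/7, 30 min RT; luminescence; normalize to no-virus and virus-only wells.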
On the technique in general: Quantitative high-throughput screening tests each substance at several concentrations.

A short description of assay [2]: qHTS assay for measurement of the activity of small molecule inhibitors on Zika virus induced Caspase-3 activity in human astrocytoma cells (AID 1224859). In outline:
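Human SNB-19 astrocytoma cells in RPMI 1640 with 10% FBS receive compound one hour ahead of Zika virus at 2 FFU/cell. After 6 h infection, caspase-3/7 activity is detected by Caspase-Glo luminescence.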

With `Cc1ncc([N+](=O)[O-])n1C`, the Potency entry in assay [1] is “inactive”. In assay [2], the call was inactive.
Consider `CN1CCCN(C(c2ccccc2)c2ccc(Cl)cc2)CC1` (centres undefined), for which, in assay [1], the Potency entry is “inactive”. Besides, the compound was classed as inactive in assay [2].
Take `CCOC(=O)C(=O)CCc1ccccc1`: the Potency entry in assay [1] is “inactive”. Besides, the call in assay [2] was inactive.
On to `NC(=O)C1(N2CCCCC2)CCN(CCCN2c3ccccc3CCc3ccc(Cl)cc32)CC1`, for which, in assay [1], the Potency result was “inactive”. Moreover, the result in assay [2] was inactive.
With `COC(=O)c1cc(Cl)ccc1NS(=O)(=O)C(F)(F)F`, the Potency entry in assay [1] is “inactive”. Also, the outcome in assay [2] was inactive.
Regarding `CCN(CC)CC(=O)Oc1ccc(NC(C)=O)cc1`, the Potency result in assay [1] is “inactive”. The outcome in assay [2] was inactive.
Turning to `CC(=O)O[C@@H]1CC2C3CCc4cc(OC(=O)c5ccccc5)ccc4C3CCC2(C)[C@H]1OC(C)=O` (some centres undefined), the Potency entry in assay [1] is “inactive”. Also, the compound was classed as inactive in assay [2].
Take `COC(=O)/C=C(/C)N`: the Potency entry in assay [1] is “inactive”. Moreover, the compound was classed as inactive in assay [2].
As to `Cc1cccc(N(C)C(=S)Oc2ccc3c(c2)C2CCC3C2)c1` (centres undefined), in assay [1], the Potency result is “inactive”. For the same compound, the outcome in assay [2] was inactive.
Regarding `CN(C)CCN1CCN(c2cccc(Cl)c2)C1=O`, the Potency entry in assay [1] is “inactive”. Besides, in assay [2], the compound was classed as inactive.
On to `CNC(=O)c1cnn(-c2nc(N)c3ncn([C@@H]4O[C@H](CO)[C@@H](O)[C@H]4O)c3n2)c1`, for which the Potency entry in assay [1] is “inactive”. For the same compound, the compound was classed as inactive in assay [2].
On to `Nc1ccc(C(=O)OCC(O)CO)cc1` (centres undefined), for which the Potency result in assay [1] is “inactive”. For the same compound, in assay [2], the result was inactive.
In the case of `CN1Cc2cc(C(=O)N3CCC(C4CCNCC4)CC3)ccc2NC(CC(=O)O)C1=O` (centres undefined), in assay [1], the Potency entry was “inactive”. Moreover, the compound was classed as inactive in assay [2].
Consider `Cc1cc(O)c(C)c(C)c1O`, for which the Potency result in assay [1] is “inactive”. Further, in assay [2], the compound was classed as inactive.
For the compound `Cc1cc(=O)oc2cc(O[C@@H]3SC[C@@H](O)[C@H](O)[C@H]3O)ccc12`, the Potency entry in assay [1] is “inactive”. Also, the compound was called inactive in assay [2].
For `O=C1Cc2cc(Cl)ccc2N1`, the Potency result in assay [1] is “inactive”. Further, in assay [2], the result was inactive.
Regarding `CC(C)(C)CC(=O)OCC(=O)[C@@]1(O)CC[C@H]2[C@@H]3CCC4=CC(=O)C=C[C@]4(C)[C@H]3[C@@H](O)C[C@@]21C`, the Potency entry in assay [1] is “inactive”. In addition, in assay [2], the compound was classed as inactive.
On to `CCOC(=O)C(=O)c1csc(NC=O)n1`, for which the Potency entry in assay [1] was “inactive”. In assay [2], the compound was called inactive.
For the compound `CC(C)C(=O)OCc1cccc(OC(=O)[C@@H]2N3C(=O)[C@@H](NC(=O)Cc4ccccc4)[C@H]3SC2(C)C)c1`, the Potency result in assay [1] was “inactive”. In assay [2], the compound was classed as inactive.
`COc1cc2nc(Cl)nc(N)c2cc1OC`: the Potency entry in assay [1] is “inactive”. Also, the outcome in assay [2] was inactive.
As to `Cc1ccc(Cl)c(OCC(O)CNC(C)(C)C)c1` (centres undefined), the Potency entry in assay [1] is “inactive”. Also, in assay [2], the call was inactive.
On to `CCCCCCCC(=O)[O-].CCCCCCCC(=O)[O-].[Zn+2]`, for which the Potency entry in assay [1] was “inactive”. Further, in assay [2], the call was inactive.
`CCCCC(CC)CNC(=O)CC(C)OC(=O)CCC(=O)O` (centres undefined): in assay [1], the Potency result was “inactive”. Also, the compound was classed as inactive in assay [2].
As for `CCCc1ccc(OCC(=O)N2CCN(C(=O)COc3ccc(CCC)cc3OC)CC2)c(OC)c1`, the Potency entry in assay [1] is “inactive”. The outcome in assay [2] was inactive.
For `NC(=O)NC1N=C([O][Al])NC1=O` (centres undefined), the Potency result in assay [1] is “inactive”. For the same compound, the call in assay [2] was inactive.
In the case of `CCc1cc2cc(OC)c(OC)cc2c(Cc2ccccc2)n1`, the Potency result in assay [1] was “inactive”. In addition, in assay [2], the compound was classed as inactive.
For `C[C@H]1C[C@H](O)c2ccsc2S1(=O)=O`, in assay [1], the Potency entry is “inactive”. The compound was called inactive in assay [2].
In the case of `Cc1oc(=O)oc1COC(=O)[C@@H]1N2C(=O)[C@@H](NC(=O)[C@H](N)c3ccccc3)[C@H]2SC1(C)C`, the Potency result in assay [1] was “inactive”. Further, the result in assay [2] was inactive.
Consider `CC(C)C[C@@H]1[C@H](c2ccccc2)OC(=O)N1CCCN1CCCCCC1`, for which the Potency result in assay [1] is “inactive”. The call in assay [2] was inactive.
For `CCOC(=O)CN1CCCC1=O`, the Potency result in assay [1] is “inactive”. Moreover, the outcome in assay [2] was inactive.
For the compound `CC(Oc1c(Cl)cccc1Cl)C1=NCCN1` (centres undefined), in assay [1], the Potency entry was “inactive”. Besides, the compound was called inactive in assay [2].
On to `COc1ccc(-n2nc(CCC(=O)N(C)O)cc2-c2ccc(Cl)cc2)cc1`, for which, in assay [1], the Potency entry was “inactive”. Moreover, the compound was classed as inactive in assay [2].
As for `C[C@@H](C1=C(CCN(C)C)Cc2ccccc21)c1ccccn1`, the Potency result in assay [1] is “inactive”. For the same compound, in assay [2], the compound was called inactive.
In the case of `Nc1cc(C(F)(F)F)ccc1S`, the Potency in assay [1] is 14.1 µM (active). For the same compound, the compound was called inactive in assay [2].
The corresponding values for `C#Cc1ccc(-c2ccccc2F)cc1` are “inactive” and “inactive”.
As to `Cc1ccc2ccc(Cl)cc2n1`, the Potency entry in assay [1] is “inactive”. The compound was classed as inactive in assay [2].
With `CN(C)[C@@H]1C(=O)C(C(N)=O)=C(O)[C@@]2(O)C(=O)C3=C(O)c4c(O)cccc4C[C@H]3C[C@@H]12`, in assay [1], the Potency result was “inactive”. Also, the outcome in assay [2] was inactive.
On to `N#CSCC(=O)O`, for which the Potency result in assay [1] was “inactive”. Also, in assay [2], the compound was called inactive.
Consider `O=C(CCCl)NCCc1ccccc1`, for which the Potency entry in assay [1] was “inactive”. Moreover, in assay [2], the compound was classed as inactive.
Regarding `COCCOCC(OC)OC`, the Potency result in assay [1] is “inactive”. Moreover, the compound was called inactive in assay [2].
As for `Cc1c(F)cc2c(=O)c(C(=O)O)cn3c2c1CCC3C` (centres undefined), in assay [1], the Potency entry is “inactive”. Besides, the call in assay [2] was inactive.
With `CCOCCn1c(C2CCN(CCc3ccc(C(C)(C)C(=O)O)cc3)CC2)nc2ccccc21`, the Potency entry in assay [1] is “inactive”. Moreover, the result in assay [2] was inactive.
In the case of `CN(C)CCCOC1(Cc2ccccc2)CCCCCC1`, in assay [1], the Potency entry is “inactive”. For the same compound, the outcome in assay [2] was inactive.
With `Nc1nc2ccccc2n1Cc1ccc(F)cc1`, in assay [1], the Potency result was “inactive”. For the same compound, the compound was called inactive in assay [2].
Take `COc1cc(S(N)(=O)=O)cc(C(=O)O)c1OC`: the Potency entry in assay [1] is “inactive”. Moreover, the compound was classed as inactive in assay [2].
As for `CCOC(=O)C(O)c1ccccc1` (centres undefined), in assay [1], the Potency result was “inactive”. In addition, the outcome in assay [2] was inactive.
Regarding `CC(=O)N(c1onc(C)c1C)S(=O)(=O)c1ccc(N)cc1`, the Potency result in assay [1] was “inactive”. Also, the result in assay [2] was inactive.
